# Inconclusive results are not listed. Entries that show only a call come without a potency. The source made the active and inactive calls. Calls follow the shape of the dose curve; as a rule, active = well fitted curve in the direction sought with a large enough effect; inconclusive = small, poorly fitted or top-dose-only effect, or another doubt; inactive = no such curve, though single readings can be large; an effect the other way counts as inactive or inconclusive.
# Key:
# [1] = qHTS of pediatric cancer cell lines to identify multiple opportunities for drug repurposing: Primary screen for TC32 cells (AID 1347089); also: nearly all actives have a fitted effect of over 60% in size; also: potency is read from the fitted curve at half-maximal effect
# Method in brief: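 Measured quantity: luminescence from CellTiter-Glo, reflecting metabolically active TC32 cells following 48 h of compound. Curves came straight from multi-point titrations, with 8 or 11 points in primary and 11 in confirmatory screening.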
# [2] = qHTS of pediatric cancer cell lines to identify multiple opportunities for drug repurposing: Primary screen for SJ-GBM2 cells (AID 1347091); also: potency is read from the fitted curve at half-maximal effect
# Method in brief: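 Eight- or eleven-point concentration series, 48 h treatment at 37 degrees C in growth media; readout CellTiter-Glo luminescence. Potency and efficacy were taken from the concentration-response curves.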
# [3] = qHTS of pediatric cancer cell lines to identify multiple opportunities for drug repurposing: Primary screen for A673 cells (AID 1347092); also: nearly all actives have a fitted effect of over 45% in size; also: potency is read from the fitted curve at half-maximal effect
# Method in brief: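 Cells are plated, rested 5 h, dosed by pintool, incubated 48 h, then lysed with CellTiter-Glo and read by luminescence. DMSO is the neutral control; bortezomib at 2.3 uM final is the positive control.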
# [4] = qHTS of pediatric cancer cell lines to identify multiple opportunities for drug repurposing: Primary screen for SK-N-MC cells (AID 1347093); also: potency is read from the fitted curve at half-maximal effect
# Method in brief: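 Metabolically active cells were quantified by ATP-dependent luminescence (CellTiter-Glo, 15 min at room temperature) following 48 h treatment. Cells had been plated at 500-1,000 per well and settled for 5 h beforehand.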
# [5] = qHTS of pediatric cancer cell lines to identify multiple opportunities for drug repurposing: Primary screen for Saos-2 cells (AID 1347097); also: nearly all actives have a fitted effect of over 40% in size; also: potency is read from the fitted curve at half-maximal effect
# Method in brief: (§1)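 Viability was measured as metabolically active cells after 48 hours of treatment, read by CellTiter-Glo luminescence. Compounds were tested at multiple final concentrations, giving concentration-response curves.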
# [6] = qHTS of pediatric cancer cell lines to identify multiple opportunities for drug repurposing: Primary screen for NB1643 cells (AID 1347099); also: nearly all actives have a fitted effect of over 50% in size; also: potency is read from the fitted curve at half-maximal effect
# Method in brief: as §1
# [7] = qHTS of pediatric cancer cell lines to identify multiple opportunities for drug repurposing: Primary screen for OHS-50 cells (AID 1347103); also: nearly all actives have a fitted effect of over 40% in size; also: potency is read from the fitted curve at half-maximal effect
# Method in brief: (§2)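 Cells (500-1,000/well) rested 5 h, then received compounds for 48 h; metabolically active cells were measured by CellTiter-Glo luminescence. Final concentrations spanned up to 46 µM (MIPE, 11-point) or 0.59 nM-46 µM (NPC, 8-point) in primary screens, 11-point in follow-ups.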
# [8] = qHTS of pediatric cancer cell lines to identify multiple opportunities for drug repurposing: Primary screen for MG 63 (6-TG R) cells (AID 1347105); also: nearly all actives have a fitted effect of over 50% in size; also: potency is read from the fitted curve at half-maximal effect
# Method in brief: as §1
# [9] = qHTS of pediatric cancer cell lines to identify multiple opportunities for drug repurposing: Primary screen for NB-EBc1 cells (AID 1347095); also: potency is read from the fitted curve at half-maximal effect
# Method in brief: as §1
# [10] = qHTS of pediatric cancer cell lines to identify multiple opportunities for drug repurposing: Primary screen for SK-N-SH cells (AID 1347098); also: nearly all actives have a fitted effect of over 65% in size; also: potency is read from the fitted curve at half-maximal effect
# Method in brief: as §2
# [11] = qHTS of pediatric cancer cell lines to identify multiple opportunities for drug repurposing: Primary screen for LAN-5 cells (AID 1347100); also: potency is read from the fitted curve at half-maximal effect
# Method in brief: (§3)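 Cells (500-1,000/well) in growth media were settled 5 h at 37 degrees C, then given compounds for 48 h. Viability was read as CellTiter-Glo luminescence. Primary runs used MIPE at 11 points (0.78 nM-46 µM) and NPC at 8 points (0.59 nM-46 µM); follow-ups used 11 points.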
# [12] = qHTS of pediatric cancer cell lines to identify multiple opportunities for drug repurposing: Primary screen for BT-12 cells (AID 1347101); also: nearly all actives have a fitted effect of over 25% in size; also: potency is read from the fitted curve at half-maximal effect
# Method in brief: as §2
# [13] = qHTS of pediatric cancer cell lines to identify multiple opportunities for drug repurposing: Primary screen for U-2 OS cells (AID 1347096); also: nearly all actives have a fitted effect of over 50% in size
# Method in brief: as §3
# [14] = qHTS of pediatric cancer cell lines to identify multiple opportunities for drug repurposing: Primary screen for Rh18 cells (AID 1347102); also: nearly all actives have a fitted effect of over 65% in size; also: potency is read from the fitted curve at half-maximal effect
# Method in brief: as §3
# [15] = qHTS of pediatric cancer cell lines to identify multiple opportunities for drug repurposing: Primary screen for RD cells (AID 1347104); also: nearly all actives have a fitted effect of over 55% in size; also: potency is read from the fitted curve at half-maximal effect
# Method in brief: as §1
# [16] = qHTS of pediatric cancer cell lines to identify multiple opportunities for drug repurposing: Primary screen for control Hh wild type fibroblast cells (AID 1347106);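 also: series mostly up to about 46 µM; a drop in luminescence marks cytotoxicity and a rise apparent proliferation; nearly all actives have a fitted effect of over 55% in size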
# Method in brief: as §3
# [17] = qHTS of pediatric cancer cell lines to identify multiple opportunities for drug repurposing: Primary screen for Rh30 cells (AID 1347107); also: series mostly up to about 46 µM; nearly all actives have a fitted effect of over 75% in size
# Method in brief: as §3
# [18] = qHTS of pediatric cancer cell lines to identify multiple opportunities for drug repurposing: Primary screen for BT-37 cells (AID 1347094); also: series mostly up to about 57 µM
# Method in brief: as §1
Compound,Potency [1],Potency [2],Potency [3],Potency [4],Potency [5],Potency [6],Potency [7],Potency [8],Potency [9],Potency [10],Potency [11],Potency [12],Potency [13],Potency [14],Potency [15],Potency [16],Potency [17],Potency [18]
O=c1cc(CN2CCOCC2)occ1OCCCCCSc1ccnc2cc(C(F)(F)F)ccc12,inactive,1.32 µM (active),14.8 µM (active),1.32 µM (active),4.18 µM (active),inactive,15.3 µM (active),inactive,–,–,–,–,–,–,–,–,–,–
CC(C(=O)O)c1ccc(-c2ccccc2)c(F)c1 (stereo not given),inactive,inactive,–,–,–,26.4 µM (active),–,inactive,inactive,24.1 µM (active),inactive,inactive,–,–,–,–,–,–
OC[C@H]1O[C@@H](Oc2cc(O)cc(C=Cc3ccc(O)cc3)c2)[C@H](O)[C@@H](O)[C@H]1O,inactive,inactive,9.35 µM (active),–,inactive,inactive,–,inactive,inactive,–,inactive,inactive,inactive,inactive,inactive,inactive,inactive,–
CC(C)C(=O)Nc1ncc(-c2cc(C(F)F)nn2-c2c(Cl)cccc2Cl)s1,inactive,20.9 µM (active),–,–,18.7 µM (active),–,27.3 µM (active),–,16.6 µM (active),24.1 µM (active),23.5 µM (active),–,–,–,–,–,inactive,–
O=C(Nc1cc(Cl)cc2c1[nH]c1cnccc12)c1cccnc1,inactive,–,14.8 µM (active),4.18 µM (active),inactive,–,–,–,–,24.1 µM (active),inactive,–,inactive,inactive,–,–,–,–
C=CCc1ccc(O)c(-c2ccc(O)c(CC=C)c2)c1,inactive,–,23.5 µM (active),23.5 µM (active),18.7 µM (active),inactive,24.3 µM (active),18.7 µM (active),inactive,–,–,–,inactive,–,–,inactive,–,–
CC1CCC(C(=O)N(c2cc(C#CC(C)(C)C)sc2C(=O)O)C2CCC(O)CC2)CC1 (stereo not given),inactive,inactive,inactive,–,–,20.9 µM (active),–,inactive,–,inactive,inactive,inactive,inactive,inactive,–,inactive,–,–
CC(C)OC(=O)CCCC=CC[C@@H]1[C@H](C=C[C@@H](O)COc2cccc(C(F)(F)F)c2)[C@H](O)C[C@@H]1O,inactive,23.5 µM (active),–,–,14.8 µM (active),23.5 µM (active),24.3 µM (active),inactive,23.5 µM (active),–,inactive,19.3 µM (active),inactive,–,33.2 µM (active),inactive,–,–
Cc1nnc(C(C)C)n1C1C[C@H]2CC[C@@H](C1)N2CC[C@H](NC(=O)C1CCC(F)(F)CC1)c1ccccc1 (stereo not given in full),inactive,inactive,–,–,inactive,18.7 µM (active),inactive,inactive,inactive,inactive,inactive,inactive,inactive,inactive,–,inactive,–,inactive
CN(C)Cc1ccc(-c2nc3cccc4c3n2CCNC4=O)cc1,inactive,–,11.8 µM (active),11.8 µM (active),–,23.5 µM (active),–,inactive,16.6 µM (active),21.5 µM (active),–,–,inactive,inactive,16.6 µM (active),–,inactive,–
CCOc1ccc(Nc2nc(-c3c(C)nc4ccccn34)cs2)cc1,0.165 µM (active),–,0.003 µM (active),0.0047 µM (active),inactive,–,0.0039 µM (active),inactive,–,inactive,0.001 µM (active),–,inactive,inactive,inactive,inactive,–,–
O=c1cc(-c2cccc3c2Sc2ccccc2S3)oc(N2CCOCC2)c1,inactive,inactive,–,18.7 µM (active),–,–,–,–,inactive,–,inactive,inactive,–,inactive,–,inactive,inactive,inactive
Cc1c(O)cccc1C(=O)N[C@@H](CSc1ccccc1)[C@H](O)CN1C[C@H]2CCCC[C@@H]2C[C@@H]1C(=O)NC(C)(C)C,inactive,18.7 µM (active),23.5 µM (active),–,26.4 µM (active),–,24.3 µM (active),18.7 µM (active),–,–,–,–,–,18.7 µM (active),26.4 µM (active),inactive,–,–
CCOC(=O)C1=C(N)Oc2ccc(Br)cc2C1C(C#N)C(=O)OCC (stereo not given),inactive,7.43 µM (active),–,–,–,10.5 µM (active),inactive,inactive,6.62 µM (active),24.1 µM (active),16.6 µM (active),inactive,inactive,14.8 µM (active),29.6 µM (active),inactive,inactive,inactive
CCNc1cc(NC2CCC(O)CC2)nc(Nc2ccc3c(ccn3Cc3ccccc3)c2)n1 (stereo not given),inactive,29.6 µM (active),29.6 µM (active),–,–,–,–,inactive,–,–,–,27.3 µM (active),inactive,–,–,inactive,–,–
CCCCCNC(=O)N1CCC(CN(Cc2ccc(Cl)cc2)Cc2ccc([N+](=O)[O-])s2)C1 (stereo not given),inactive,inactive,–,–,–,23.5 µM (active),24.3 µM (active),–,26.4 µM (active),inactive,–,–,–,–,29.6 µM (active),inactive,–,–
